Test results taken from PubChem BioAssay AID1159580 (chemical genetic matrix, 2015).
Where “and” joins values, the source holds several entries; their conditions need not be identical. Equal values may be shown once. The campaign covered roughly 5,500 compounds. About 2,000 (36%) were called active. Not shown: some 18% with an inconclusive outcome. Cut-off read from the data, not from the text of the source: active = normalized growth mostly below about 0.91 (no sharp cut-off); inconclusive = no clear call, values can overlap the other calls; inactive = mostly above about 0.92. Some of the results follow.

Assay: chemical genetic growth profiling, strain panel (AID 1159580);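 note: tested at 20 µM; growth read once vehicle control cultures reached saturation at 30 °C; 1 = growth at the plate median or of vehicle wells; lower values mean less growth of the strain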
Conditions: S. cerevisiae deletion strains, growth OD

Measured: normalized growth

CC(=O)Nc1c(I)cc(I)c(C(=O)O)c1I
inactive: locus YAL013W, strain DEP1, hits give low values 0.992 | locus YAL021C, strain ccr4, hits give low values 0.986 | locus YAL026C, strain drs2, hits give low values 0.995 | locus YAL030W, strain snc1, hits give low values 0.978 | locus YBL061C, strain skt5, hits give low values 0.974 | locus YBR009C, strain hhf1, hits give low values 0.992 | locus YBR021W, strain FUR4, hits give low values 1.02 | locus YBR023C, strain chs3, hits give low values 0.979 | locus YBR171W, strain sec66, hits give low values 0.967 | locus YBR229C, strain ROT2, hits give low values 0.983 | locus YBR231C, strain swc5, hits give low values 0.971 | locus YBR279W, strain paf1, hits give low values 0.985 | locus YCL011C, strain gbp2, hits give low values 0.994 | locus YCL016C, strain dcc1, hits give low values 0.994 | locus YCL029C, strain bik1, hits give low values 0.994 | locus YCL069W, strain vba3, hits give low values 0.98 | locus YCR088W, strain abp1, hits give low values 0.978 | locus YDL005C, strain med2, hits give low values 0.967 | locus YDL035C, strain GPR1, hits give low values 1.01 | locus YDL040C, strain nat1, hits give low values 0.976 | locus YDL074C, strain BRE1, hits give low values 1.02 | locus YDL101C, strain DUN1, hits give low values 0.99 | locus YDL134C, strain PPH21, hits give low values 0.983 | locus YDL185W, strain tfp1, hits give low values 0.987 | locus YDL192W, strain arf1, hits give low values 0.999 | locus YDR001C, strain nth1, hits give low values 0.991 | locus YDR069C, strain doa4, hits give low values 0.959 | locus YDR101C, strain arx1, hits give low values 0.995 | locus YDR137W, strain rgp1, hits give low values 0.967 | locus YDR150W, strain NUM1, hits give low values 0.996 | locus YDR159W, strain sac3, hits give low values 0.967 | locus YDR162C, strain NBP2, hits give low values 1.02 | locus YDR195W, strain ref2 0.91 | locus YDR297W, strain sur2, hits give low values 0.994 | locus YDR318W, strain mcm21, hits give low values 0.995 | locus YDR334W, strain swr1, hits give low values 0.976 | locus YDR335W, strain msn5, hits give low values 0.988 | locus YDR388W, hits give low values 0.988 | locus YDR392W, strain spt3, hits give low values 1.03 | locus YDR502C, strain sam2, hits give low values 0.996 | locus YEL003W, strain gim4, hits give low values 0.978 | locus YEL037C, strain rad23, hits give low values 0.975 | locus YEL061C, strain CIN8 (second series), hits give low values 0.966 | locus YEL061C, strain CIN8, hits give low values 0.999 | locus YER015W, strain faa2, hits give low values 0.99 | locus YER016W, strain bim1, hits give low values 0.979 | locus YER110C, hits give low values 0.989 | locus YER111C, strain swi4, hits give low values 0.981 | locus YER155C, strain BEM2 (second series), hits give low values 0.977 | locus YER155C, strain BEM2, hits give low values 0.986 | locus YER167W, strain BCK2, hits give low values 0.992 | locus YFR010W, strain ubp6, hits give low values 0.965 | locus YGL078C, strain dbp3, hits give low values 0.995 | locus YGL086W, strain mad1, hits give low values 0.981 | locus YGL167C, strain pmr1, hits give low values 0.971 | locus YGL173C, strain kem1, hits give low values 0.99 | locus YGL227W, strain vid30, hits give low values 0.971 | locus YGL240W, strain doc1, hits give low values 0.974 | locus YGL248W, strain PDE1, hits give low values 0.986 | locus YGL253W, strain hxk2, hits give low values 0.979 | locus YGR078C, strain PAC10, hits give low values 1.05 | locus YGR135W, strain pre9, hits give low values 0.994 | locus YGR229C, strain SMI1, hits give low values 1.06 | locus YGR252W, strain gcn5, hits give low values 0.986 | locus YHR013C, strain ard1, hits give low values 0.987 | locus YHR027C, strain rpn1, hits give low values 0.982 | locus YHR030C, strain SLT2, hits give low values 0.991 and 1.01 | locus YHR079C, strain IRE1 (second series), hits give low values 0.998 | locus YHR079C, strain IRE1, hits give low values 1 | locus YHR094C, strain hxt1, hits give low values 0.989 | locus YHR129C, strain ARP1, hits give low values 0.991 | locus YHR142W, strain chs7, hits give low values 0.987 | locus YHR200W, strain rpn10, hits give low values 0.991 | locus YIL066C, strain RNR3, hits give low values 1 | locus YIL073C, strain SPO22, hits give low values 1.01 | locus YIL125W, strain kgd1, hits give low values 0.992 | locus YIR030C, strain dcg1, hits give low values 0.992 | locus YJL092W, strain hpr5, hits give low values 0.973 | locus YJL095W, strain BCK1 (second series), hits give low values 0.978 | locus YJL095W, strain BCK1, hits give low values 1.01 | locus YJL115W, strain asf1, hits give low values 0.963 | locus YJL129C, strain trk1, hits give low values 0.946 | locus YJL134W, strain LCB3, hits give low values 0.994 | locus YJL154C, strain vps35, hits give low values 0.964 | locus YJL164C, strain tpk1, hits give low values 0.995 | locus YJL166W, strain qcr8, hits give low values 0.971 | locus YJL168C, strain set2, hits give low values 0.99 | locus YJL187C, strain SWE1 (second series), hits give low values 0.995 | locus YJL187C, strain SWE1, hits give low values 0.983 | locus YJR043C, strain POL32, hits give low values 1.03 | locus YJR066W, strain TOR1, hits give low values 0.963
